Source: PubChem BioAssay (Tox21)
Results filed as inconclusive are left out. Where a call stands in place of a potency, no number is given. Activity calls are given as the source filed them. Unless noted, calls come from the whole dose curve.

Assay: qHTS assay for small molecule agonists of the antioxidant response element (ARE) signaling pathway (AID 743202; active = well fitted activation curve with a large enough effect in the signal ratio in the repeat runs, not every such curve was filed as active; the % refers to the signal ratio)
Details: HepG2 ARE-bla reporter, beta-lactamase FRET, 16 h; series mostly up to 73.3 µM
In short: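 Following a 16 h, 37 C exposure of reporter HepG2 cells (ARE-driven beta-lactamase, 2,000 cells/well) to compounds, FRET substrate was applied for 2 h at room temperature and fluorescence intensity recorded.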
Potency is the fitted concentration of half-maximal effect.

Question: Which Potency does the source give for `NCC1CCCC(CN)C1` (stereo unspecified) here?
Answer: inactive

Question: With `C[N+](C)(C)CCOC(N)=O` as the molecule, how does the Potency read?
Answer: inactive

Question: With `c1cnc2c(n1)CCCC2` as the molecule, how does the Potency read?
Answer: inactive

Question: With `Nc1nccs1` as the molecule, how does the Potency read?
Answer: inactive

Question: For `CCCCCCOC(=O)CCCCCCCC(=O)OCCCCCC`, which Potency is on record?
Answer: inactive

Question: With `COCCOC` as the molecule, how does the Potency read?
Answer: inactive

Question: Which Potency does the source give for `C/C=C(\C)C(=O)OCCC(C)CCC=C(C)C` (stereo unspecified) here?
Answer: inactive

Question: Which Potency does the source give for `CO[C@H]1O[C@H](CO)[C@@H](O)[C@H](O)[C@H]1O` here?
Answer: inactive

Question: With `O=C(CCCCCCCCC#CI)Oc1ccccc1` as the molecule, how does the Potency read?
Answer: inactive

Question: Which Potency does the source give for `CCCCN(CCCC)CCCOC(=O)c1ccc(N)cc1` here?
Answer: inactive

Question: For `CC1=CC(=O)CC(C)(C)C1(O)/C=C/C(C)=C\C(=O)O` (stereo unspecified), which Potency is on record?
Answer: inactive

Question: Which Potency does the source give for `CCCC(=O)O[C@]1(C(=O)COC(=O)CC)CC[C@H]2[C@@H]3CCC4=CC(=O)CC[C@]4(C)[C@H]3[C@@H](O)C[C@@]21C` here?
Answer: inactive

Question: For `Cc1ccccc1N1C(=O)c2cc(S(N)(=O)=O)c(Cl)cc2NC1C` (stereo unspecified), which Potency is on record?
Answer: inactive

Question: Which Potency does the source give for `Cc1cnc(C)c(C)n1` here?
Answer: inactive

Question: Which Potency does the source give for `CCCCC(=O)O[C@]1(C(=O)CO)CC[C@H]2[C@@H]3CCC4=CC(=O)CC[C@]4(C)[C@H]3[C@@H](O)C[C@@]21C` here?
Answer: inactive

Question: Which Potency does the source give for `COC(=O)Nc1nc2ccc(C(=O)c3cccs3)cc2[nH]1` here?
Answer: 0.75 µM (active)

Question: With `CC(=O)[C@H]1CC[C@H]2[C@@H]3C[C@H](C)C4=CC(=O)CC[C@]4(C)[C@H]3[C@@H](O)C[C@]12C` as the molecule, how does the Potency read?
Answer: inactive

Question: For `C=CC(=C)CCCC(C)(C)OC(C)=O`, which Potency is on record?
Answer: inactive

Question: With `CN(C)C(=O)Nc1ccc(Oc2ccc(Cl)cc2)cc1` as the molecule, how does the Potency read?
Answer: 19.3 µM (active)

Question: Which Potency does the source give for `CCCCC(CC)CNCC(CC)CCCC` (stereo unspecified) here?
Answer: inactive

Question: Which Potency does the source give for `CCC(C)=O` here?
Answer: inactive

Question: With `CCCCCCCCSCCO` as the molecule, how does the Potency read?
Answer: inactive

Assay: qHTS assay for small molecule agonists of the antioxidant response element (ARE) signaling pathway - cell viability counter screen (AID 743203); note: nearly all actives have a fitted effect of over 55% in size
Details: ARE-bla HepG2 viability, CellTiter-Glo luminescence, 16 h; series mostly up to 73.3 µM
In short: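 Viability counter screen: CellTiter-Glo luminescence, read after 30 min at room temperature, in ARE-bla HepG2 wells. Compound exposure lasted 16 h at 37C/5% CO2, following a 5 h pre-incubation of the cells after plating.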

Question: With `NCC1CCCC(CN)C1` (stereo unspecified) as the molecule, how does the Potency read?
Answer: inactive

Question: Which Potency does the source give for `O=C(C(=O)c1ccccc1)c1ccccc1` here?
Answer: inactive

Question: Which Potency does the source give for `C[N+](C)(C)CCOC(N)=O` here?
Answer: inactive

Question: Which Potency does the source give for `c1cnc2c(n1)CCCC2` here?
Answer: inactive

Question: With `Nc1nccs1` as the molecule, how does the Potency read?
Answer: inactive

Question: For `CCCCCCOC(=O)CCCCCCCC(=O)OCCCCCC`, which Potency is on record?
Answer: inactive

Question: For `COCCOC`, which Potency is on record?
Answer: inactive

Question: For `C/C=C(\C)C(=O)OCCC(C)CCC=C(C)C` (stereo unspecified), which Potency is on record?
Answer: inactive

Question: Which Potency does the source give for `CC(=N\O)/C(C)=N/O` here?
Answer: inactive

Question: With `CC(C)CCCCCOC(=O)CCCCC(=O)OCCCCCC(C)C` as the molecule, how does the Potency read?
Answer: inactive

Question: With `CO[C@H]1O[C@H](CO)[C@@H](O)[C@H](O)[C@H]1O` as the molecule, how does the Potency read?
Answer: inactive

Question: Which Potency does the source give for `CN1CCN(CCCN2c3ccccc3Sc3ccc(S(=O)(=O)N(C)C)cc32)CC1` here?
Answer: 26.6 µM (active)

Question: For `O=C(CCCCCCCCC#CI)Oc1ccccc1`, which Potency is on record?
Answer: inactive

Question: Which Potency does the source give for `CCCCN(CCCC)CCCOC(=O)c1ccc(N)cc1` here?
Answer: inactive

Question: With `CC1=CC(=O)CC(C)(C)C1(O)/C=C/C(C)=C\C(=O)O` (stereo unspecified) as the molecule, how does the Potency read?
Answer: inactive

Question: With `CCCC(=O)O[C@]1(C(=O)COC(=O)CC)CC[C@H]2[C@@H]3CCC4=CC(=O)CC[C@]4(C)[C@H]3[C@@H](O)C[C@@]21C` as the molecule, how does the Potency read?
Answer: inactive

Question: Which Potency does the source give for `Cc1ccccc1N1C(=O)c2cc(S(N)(=O)=O)c(Cl)cc2NC1C` (stereo unspecified) here?
Answer: inactive

Question: With `Cc1ccc(Nc2nccc(N(C)c3ccc4c(C)n(C)nc4c3)n2)cc1S(N)(=O)=O` as the molecule, how does the Potency read?
Answer: inactive

Question: Which Potency does the source give for `Cc1ccc(/C=N/n2c(-c3ccccc3)csc2=S)cc1` here?
Answer: inactive

Question: For `Cc1cnc(C)c(C)n1`, which Potency is on record?
Answer: inactive

Question: Which Potency does the source give for `CC(C)(C)C(=O)O` here?
Answer: inactive

Question: With `CCCCC(=O)O[C@]1(C(=O)CO)CC[C@H]2[C@@H]3CCC4=CC(=O)CC[C@]4(C)[C@H]3[C@@H](O)C[C@@]21C` as the molecule, how does the Potency read?
Answer: inactive

Question: With `CC(C)c1nnc2ccc(-c3ocnc3-c3cc(F)ccc3F)cn12` as the molecule, how does the Potency read?
Answer: inactive

Question: With `C[N+]1(C)CCC(=C(c2ccccc2)c2ccccc2)CC1` as the molecule, how does the Potency read?
Answer: inactive

Question: Which Potency does the source give for `CC(=O)[C@H]1CC[C@H]2[C@@H]3C[C@H](C)C4=CC(=O)CC[C@]4(C)[C@H]3[C@@H](O)C[C@]12C` here?
Answer: inactive

Question: With `C=CC(=C)CCCC(C)(C)OC(C)=O` as the molecule, how does the Potency read?
Answer: inactive

Question: For `Fc1c(F)c(F)c(Br)c(F)c1F`, which Potency is on record?
Answer: inactive

Question: With `Nc1nc(Cl)nc2c1ncn2[C@@H]1O[C@H](CO)[C@@H](O)[C@@H]1F` as the molecule, how does the Potency read?
Answer: inactive

Question: For `CCOC(=O)[C@@H](C)Oc1ccc(Oc2nc3ccc(Cl)cc3o2)cc1`, which Potency is on record?
Answer: inactive

Question: For `CN(C)C(=O)Nc1ccc(Oc2ccc(Cl)cc2)cc1`, which Potency is on record?
Answer: inactive

Question: For `CCCCC(CC)CNCC(CC)CCCC` (stereo unspecified), which Potency is on record?
Answer: inactive

Question: With `C[Si]1(C)O[Si](C)(C)O[Si](C)(C)O1` as the molecule, how does the Potency read?
Answer: inactive

Question: Which Potency does the source give for `Cc1oc(C)c(C(=O)Nc2ccccc2)c1C` here?
Answer: inactive

Question: With `COCc1c(C(C)C)nc(C(C)C)c(/C=C/[C@@H](O)C[C@@H](O)CC(=O)O)c1-c1ccc(F)cc1` as the molecule, how does the Potency read?
Answer: inactive

Question: For `CCC(C)=O`, which Potency is on record?
Answer: inactive

Question: With `CC1(C)C(=O)N(Br)C(=O)N1Cl` as the molecule, how does the Potency read?
Answer: inactive

Question: With `CC1CC(O)CC(C)(C)C1` (stereo unspecified) as the molecule, how does the Potency read?
Answer: inactive

Question: With `CC1C2CC(CC2C2CCCC(O)C2)C1(C)C` (stereo unspecified) as the molecule, how does the Potency read?
Answer: 61.1 µM (active)

Question: With `CCCCCCCCSCCO` as the molecule, how does the Potency read?
Answer: inactive
